Assay outcomes: PubChem BioAssay, National Center for Advancing Translational Sciences (NCATS)
CHX counter – affects cycloheximide protein synthesis inhibition readout, counter-screen; cell reporter, cycloheximide protein synthesis inhibition counterscreen; max response, %; 300,000 compounds, 12% hits; in the data active = max response mostly above about 13%, no sharp cut-off; inactive = mostly below about 14%; also: read at 38.3 µM for the half of the compounds with a filed dose; 0% is about no effect
NS1 inh – blocks influenza NS1 protein function | Potency, µM (titrated, usually from 46.1 µM), for the others: at the highest dose activity, positive = more growth | 270,000 compounds, 0.4% hits | AID 2326; also: potency is read from the fitted curve at half-maximal effect; actives are rising curves; nearly all actives have a fitted effect of over 50% in size
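In this qHTS, NS1 from influenza A is expressed in budding yeast, where it slows growth. Cells are switched from glucose to 2% galactose medium (pH 6.0, -URA), treated with compound, and growth recovery is read at OD600.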
Shiga toxin inh – blocks Shiga toxin action in Vero cells. Vero cells, Shiga toxin protein synthesis inhibition reporter. inhibition, % at 38.7 µM. 290,000 compounds, 9.2% hits. AID 2315; in the data active = inhibition mostly above about 28%, no sharp cut-off; inactive = mostly below about 43%; also: 0% is about no effect
SARS PLP yeast – SARS-CoV PLP inhibition in yeast; S. cerevisiae expressing SARS-CoV PLpro, growth rescue; Potency, µM (series often up to 32.9 µM), without a hit: at the highest dose activity, positive = growth rescue, hits mostly activators; 330,000 compounds, 0.19% hits; also: potency is read from the fitted curve at half-maximal effect; 0% is about no effect; nearly all actives have a fitted effect of over 55% in size
Starred values were filed as active, the others as inactive; u = inconclusive; x = no result given; [ ] = remark or other dose. Rows were chosen to be rich in hits. Some 12% of all compounds tested hit in one or more screens of this group. Unless noted, calls follow the shape of the full dose curve.

SMILES	CHX counter	NS1 inh	Shiga toxin inh	SARS PLP yeast
Cc1ccc(CN2CCN(Cc3cnc(N4CCOCC4)s3)CC2CCO)cc1 (centres undefined)	-0.6	3.8%	-23.8	0.6%
CN(CC1COCCO1)C(=O)c1cc(COc2c(F)cccc2F)on1 (centres undefined)	27.2*	-11.2%	53.1*	-0.5%
O=C1/C(=C/c2cccc(O)c2)SC(=S)N1CC1CCCO1 (centres undefined)	32.1*	-4.8%	72.3*	1.9%
O=C(CCC(=O)N1CCN(c2cccc(Cl)c2)CC1)N1CCN(c2ccccc2)CC1	-3.3	u	-13.7	-2.2%
CC(C)(C)c1ccc(NC(=O)Nc2ccc(OCC(=O)N3CCOCC3)cc2)cc1	35.2*	x	93.4*	-3.6%
C/C(=N/OCO/N=C(\C)c1ccccc1)c1ccccc1	6.4	2.1%	8.1	-3.0%
CN1N=C2c3ccccc3CCC2C1c1ccc(C(F)(F)F)cc1 (centres undefined)	2.2	-13.3%	27.1	0.5%
Cc1ccc(N2C(=O)c3n[nH]c(C)c3C2c2ccco2)cc1 (centres undefined)	37.0*	-8.6%	72.5*	-5.3%
O=C(Nc1cccc(F)c1)C1CCCN(S(=O)(=O)c2ccc(-n3cnnn3)cc2)C1 (centres undefined)	-3.5	1.2%	-10.7	-0.1%
O=C(COc1ccccc1F)OCC(=O)N1CCc2ccccc21	x	x	x	0.7%
CC(C)Sc1nnc(NC(=O)c2ccco2)s1	34.7*	0.7%	113.5*	-2.8%
COc1cccc(COc2cc3ccccc3nc2C)c1	16.6*	-31.6%	57.8*	-0.2%
COc1ccccc1NC(=O)c1coc(=O)c(Br)c1	77.0*	-0.2%	104.0*	-3.5%
COc1ccc(N2CCN(C(=O)C(=O)c3c(C)[nH]c4ccccc34)CC2)cc1	1.6	-2.5%	-3.9	2.4%
COc1ccc(C(=O)/C=C/Nc2ccc(S(=O)(=O)Nc3nc(C)cc(C)n3)cc2)cc1OC	15.8*	-7.5%	-4.0	16.0%
Cc1ccccc1-n1c(C)nnc1SCC(=O)N1CCc2ccccc2C1	-2.0	-22.0%	-5.4	-21.2%
Cc1nn(-c2ccccc2)c(C)c1/C=N/Nc1nc2ccccc2[nH]1	82.2*	u	148.7*	-32.2%
CC(c1ccccc1)n1cnc2ccccc2c1=O (centres undefined)	-1.8	-5.7%	9.3	u
C[C@H]1CN([C@@H](C)CO)C(=O)c2cc(NC(=O)C3CCCCC3)ccc2O[C@H]1CN(C)CC1CCCCC1	x	x	x	8.1%
COc1cccc(C(=O)Nc2nc3c(s2)CN(C)CC3)c1	20.6	-8.8%	175.8*	9.4%
O=C(Nc1cccnc1)c1cc(-c2ccc3c(c2)OCO3)on1	30.0*	7.1%	89.4*	u
Cc1c(C(=O)O)sc2nc3n(c(=O)c12)CCCCC3	1.0	-1.5%	29.2	x
Clc1ccccc1Cn1nnc(-c2cccs2)n1	29.3*	4.6%[9.22 µM]	61.4*	-12.9%
COc1ccc2oc(=O)c(-c3cn4ccc(C)cc4n3)cc2c1	23.5*	0.2%	27.7	-0.6%
O=C1CCCC1C(=O)Nc1ccc2ccccc2c1 (centres undefined)	17.1*	-11.5%	45.1*	-5.6%
SMILES	CHX counter	NS1 inh	Shiga toxin inh	SARS PLP yeast
COc1ccc(OC)c(NS(=O)(=O)c2ccc(NC(=O)C3COc4ccccc4O3)cc2)c1 (centres undefined)	-3.4	25.5%	10.9	-1.1%
O=C(Cc1ccc(F)cc1)NC1CCCCCC1	4.6	3.9%	39.2	-5.4%
C=CCc1c(C)nc(-c2ccccc2)nc1N/N=C/c1ccccc1	-3.5	8.8%	-3.3	-29.3%
CCOc1ccc(CNC(=O)c2ccc3nc(N4CCOCC4)sc3c2)cc1	8.3	-3.9%	-2.0	-0.6%
CC(C)C[C@@H](CSc1ccc(Br)cc1)N1CCN(CCc2ccccc2)CCC1=O	9.8	-42.2%	-12.7	-9.9%
COc1ccc(NC(=O)c2ccccn2)cc1OC	61.4*	0.9%	90.5*	-15.0%
Nc1nc2c(s1)CCCCCCCCCC2	-1.4	-13.5%	1.5	-0.7%
CCCCOCCCNC(=O)c1ccc2c(c1)OCO2	9.6	-16.8%	11.2	-4.3%
COC(=O)C1=C(CS(=O)(=O)c2cc(OC)ccc2OC)NC(=O)NC1c1ccc(O)c(OC)c1 (centres undefined)	-5.3	9.0%	0.4	6.0%
O=C(/C=C/c1cccc(F)c1)N1CCc2ccccc21	64.7*	-1.9%	102.2*	-19.3%
O=C(CSc1nc2ccc(Cl)cc2[nH]1)NCCc1ccccc1	-5.8	11.2%	-1.9	-3.1%
CCOC(=O)c1oc2ccc(CNCCO)c(Cl)c2c1C	40.2*	-4.4%	82.0*	0.1%
